In PubChem BioAssay (EPA / NIEHS):
Active and inactive are the calls of the source. How the source made its calls: active means hit-call score of the fitted dose curve at least 0.9, where 1 is the maximum; inactive means score below 0.9.

Assays:
[1] = read-out: Interleukin-6 (IL6), IL6 (gene 3569); assay: BSK_CASM3C_IL6: BioMAP Diversity Plus: CASM3C Assay for Interleukin-6 (IL6) Biomarker Activity for (AID 2283040); conditions: primary human coronary artery smooth muscle cells; actives raise or lower the signal
[2] = read-out: Tissue plasminogen activator (tPA), PLAT (gene 5327); assay: BSK_BE3C_tPA: BioMAP Diversity Plus: BE3C Assay for Tissue plasminogen activator (tPA) Biomarker Activity (AID 2283041); conditions: primary human bronchial epithelial cells; actives raise or lower the signal;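 on outcome: tPA level quantified by ELISA one day after compound addition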
Outline: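 Bidirectional curve fitting relative to DMSO defined activity, with tPA detected by ELISA in chemically treated human bronchial epithelial primary cells at 24 hours.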

[3] = read-out: Interleukin-8 (IL8), CXCL8 (gene 3576); assay: BSK_CASM3C_IL8: BioMAP Diversity Plus: CASM3C Assay for Interleukin-8 (IL8) Biomarker Activity (AID 2283042); conditions: primary human coronary artery smooth muscle cells; actives raise or lower the signal;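 further: IL-8 protein level quantified by ELISA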
[4] = read-out: Human Leukocyte Antigen - DR isotype (HLADR), HLA-DRA (gene 3122); assay: BSK_CASM3C_HLADR: BioMAP Diversity Plus: CASM3C Assay for Human Leukocyte Antigen - DR isotype (HLADR) Biomarker Activity (AID 2283043); conditions: primary human coronary artery smooth muscle cells; actives raise or lower the signal;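 further: cell-surface HLA-DR protein level quantified by ELISA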
[5] = read-out: Macrophage colony-stimulating factor (MCSF), CSF1 (gene 1435); assay: BSK_CASM3C_MCSF: BioMAP Diversity Plus: CASM3C Assay for Macrophage colony-stimulating factor (MCSF) Biomarker Activity (AID 2283044); conditions: primary human coronary artery smooth muscle cells; actives raise or lower the signal;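 further: M-CSF protein amount quantified by ELISA after 24 h exposure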
[6] = read-out: Low-density lipoprotein receptor (LDLR), LDLR (gene 3949); assay: BSK_CASM3C_LDLR: BioMAP Diversity Plus: CASM3C Assay for Low-density lipoprotein receptor (LDLR) Biomarker Activity (AID 2283045); conditions: primary human coronary artery smooth muscle cells; actives raise or lower the signal;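 further: LDLR protein level on the cell surface quantified by ELISA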
[7] = read-out: Monocyte Chemoattractant Protein-1 (MCP1), CCL2 (gene 6347); assay: BSK_CASM3C_MCP1: BioMAP Diversity Plus: CASM3C Assay for Monocyte Chemoattractant Protein-1 (MCP1) Biomarker Activity (AID 2283046); conditions: primary human coronary artery smooth muscle cells; actives raise or lower the signal;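 further: MCP-1 level quantified by ELISA 24 h after dosing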
[8] = BSK_CASM3C_Proliferation: Cell Proliferation Assessment in the BioMAP Diversity Plus: CASM3C Assay (AID 2283047); conditions: primary human coronary artery smooth muscle cells;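 further: sulforhodamine B total protein stain as relative cell number at 560 nm; sub-confluent cells exposed 48 h before staining; fitted both ways against DMSO so gain or loss of cell number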
[9] = read-out: Monokine induced gamma interferon (MIG), CXCL9 (gene 4283); assay: BSK_CASM3C_MIG: BioMAP Diversity Plus: CASM3C Assay for Monokine induced gamma interferon (MIG) Biomarker Activity (AID 2283048); conditions: primary human coronary artery smooth muscle cells; actives raise or lower the signal;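 further: MIG protein level measured by ELISA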
[10] = read-out: serum amyloid A (SAA), SAA1 (gene 6288); assay: BSK_CASM3C_SAA: BioMAP Diversity Plus: CASM3C Assay for serum amyloid A (SAA) Biomarker Activity (AID 2283049); conditions: primary human coronary artery smooth muscle cells; actives raise or lower the signal;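 further: SAA protein level quantified by ELISA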

Compound	outcome [1]	outcome [2]	outcome [3]	outcome [4]	outcome [5]	outcome [6]	outcome [7]	outcome [8]	outcome [9]	outcome [10]	AC50 [6]	AC50 [8]	AC50 [5]	AC50 [7]	AC50 [9]	AC50 [10]	AC50 [1]	AC50 [2]	AC50 [4]
CNC(C)=O	inactive	inactive	inactive	inactive	inactive	inactive	inactive	inactive	inactive	inactive									
CCCCCCOC(=O)CC(CC(=O)OCCCCCC)(OC(=O)CCC)C(=O)OCCCCCC	inactive	inactive	inactive	inactive	inactive	inactive	inactive	inactive	inactive	inactive									
O=C1CN(N=Cc2ccc([N+](=O)[O-])o2)C(=O)N1	inactive	inactive	inactive	inactive	inactive	inactive	inactive	inactive	inactive	inactive									
NC(=O)N(O)[C@@H]1COc2cc(OCc3ccccc3)ccc21	inactive	inactive	inactive	inactive	inactive	inactive	inactive	inactive	inactive	inactive									
CCCCN1C(=O)[C@@H]([C@H](O)C2CCCCC2)NC(=O)C12CCN(Cc1ccc(Oc3ccc(C(=O)O)cc3)cc1)CC2	inactive	inactive	inactive	inactive	inactive		inactive		inactive	inactive	9.69 µM (active)	18.3 µM (active)							
CCOC(N)=O	inactive	inactive	inactive	inactive	inactive	inactive	inactive	inactive	inactive	inactive									
CC1(C)C(=O)N(Cl)C(=O)N1Cl	inactive	inactive	inactive	inactive	inactive	inactive	inactive	inactive	inactive	inactive									
CCCCCCCCCCCCCCO	inactive	inactive	inactive	inactive							32.3 µM (active)	38 µM (active)	31.3 µM (active)	32.4 µM (active)	29.5 µM (active)	31 µM (active)			
FC(F)(F)C(F)(F)C(F)(F)C(F)(F)C(F)(F)C(F)(F)I	inactive	inactive	inactive	inactive	inactive	inactive	inactive	inactive	inactive	inactive									
COS(C)(=O)=O	inactive	inactive	inactive	inactive	inactive	inactive	inactive	inactive	inactive	inactive									
FC(F)C(F)(F)COCC1CO1 (stereo not given)	inactive	inactive	inactive	inactive	inactive	inactive	inactive	inactive	inactive	inactive									
Cc1ccc(S(=O)(=O)NC(=O)NN2CCCCCC2)cc1	inactive	inactive	inactive	inactive	inactive	inactive	inactive	inactive	inactive	inactive									
O=C(O)[C@H](O)[C@@H](O)C(=O)O	inactive	inactive	inactive	inactive	inactive	inactive	inactive	inactive	inactive	inactive									
NCC(F)(F)C(F)(F)C(F)(F)C(F)(F)F	inactive	inactive	inactive	inactive	inactive	inactive	inactive	inactive	inactive	inactive									
NC(=O)N1c2ccccc2C=Cc2ccccc21	inactive	inactive	inactive	inactive	inactive	inactive	inactive	inactive	inactive	inactive									
COCc1nnc(-c2ccc[n+]([O-])c2)n1-c1c(Cl)c(Cl)cc2[nH]c(=O)c(=O)[nH]c12	inactive	inactive	inactive	inactive	inactive	inactive	inactive	inactive	inactive	inactive									
C[C@@H](Oc1ccc(CNC(=O)c2cccnc2Oc2ccc3c(c2)OCO3)c(F)c1)C(=O)O	inactive	inactive	inactive	inactive	inactive	inactive	inactive	inactive	inactive	inactive									
Cc1nccn1-c1ccc(Sc2cccc(C3(C(N)=O)CCOCC3)c2)cc1			inactive		inactive	inactive	inactive			inactive		20 µM (active)			16.4 µM (active)		5.2 µM (active)	4.43 µM (active)	15.7 µM (active)
c1ccc2cc3ccccc3cc2c1	inactive	inactive	inactive	inactive	inactive	inactive	inactive	inactive	inactive	inactive									
Nc1ccn([C@@H]2O[C@H](CO)[C@@H](O)[C@@H]2O)c(=O)n1	inactive	inactive	inactive	inactive	inactive	inactive	inactive		inactive	inactive		0.148 µM (active)							
